Holding throughout (settings): primary human HUVEC with PBMC; actives raise or lower the signal
Read-out in assay [1]: Monocyte Chemoattractant Protein-1 (MCP1), CCL2 (gene 6347)
In words: BSK_LPS_MCP1: BioMAP Diversity Plus: LPS Assay for Monocyte Chemoattractant Protein-1 (MCP1) Biomarker Activity (AID 2283081).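 As to AC50: secreted MCP-1 protein quantified by ELISA in culture supernatant.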 Put shortly:
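ELISA read-out of MCP-1 after 24 h chemical dosing of a human umbilical vein endothelial cell/peripheral blood mononuclear cell co-culture stimulated with LPS. Gain or loss of signal fitted relative to DMSO controls.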

Assay [2] is described as follows: BSK_LPS_PGE2: BioMAP Diversity Plus: LPS Assay for Prostaglandin E2 (PGE2) Biomarker Activity (AID 2283082). Put shortly: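 Endpoint derived from bidirectional curve fitting versus DMSO of ELISA-measured PGE2 in LPS-stimulated human primary vascular co-culture (HUVEC with PBMC) harvested at 24 h.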
Read-out in assay [3]: Macrophage colony-stimulating factor (MCSF), CSF1 (gene 1435)
Description: BSK_LPS_MCSF: BioMAP Diversity Plus: LPS Assay for Macrophage colony-stimulating factor (MCSF) Biomarker Activity (AID 2283083). Put shortly: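 HUVEC + PBMC co-culture (human primary), 24 h post-dose; M-CSF by ELISA; gain/loss of signal fitted bidirectionally vs DMSO baseline.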

Read-out in assay [4]: Tumor necrosis factor (Homo sapiens) (UniProt P01375)
Description: BSK_LPS_TNFa: BioMAP Diversity Plus: LPS Assay for Tumour Necrosis Factor alpha (TNFa) Biomarker Activity (AID 2283085). Put shortly:
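Primary human vascular co-culture of HUVEC and PBMC; TNFa ELISA 24 h after treatment, analysed as increase or decrease relative to DMSO control.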

Read-out in the next assay: CD38, CD38 (gene 952)
Description: BSK_SAg_CD38: BioMAP Diversity Plus: SAg Assay for CD38 Biomarker Activity (AID 2283087). Put shortly: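 Fluorescence ELISA of cell-surface CD38 served as the read-out, with either increase or decrease fitted against DMSO controls. Cells were a human umbilical vein endothelium plus PBMC co-culture under SEB/TSST-1 stimulation, measured 24 h after dosing.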

Read-out in the next assay: CD40, CD40 (gene 958)
In words: BSK_SAg_CD40: BioMAP Diversity Plus: SAg Assay for CD40 Biomarker Activity (AID 2283088). Put shortly: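 HUVEC/PBMC co-culture, 24 h post-dose; CD40 by ELISA, fluorescence intensity; bidirectional fit vs DMSO negative control.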

Read-out in a further assay: CD69, CD69 (gene 969)
In words: BSK_SAg_CD69: BioMAP Diversity Plus: SAg Assay for CD69 Biomarker Activity (AID 2283089).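 As to AC50: cell surface CD69 protein quantified by ELISA with fluorescence detection.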 Put shortly:
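Primary human vascular co-culture (umbilical vein endothelium with peripheral blood mononuclear cells) exposed to test chemical for 24 h. CD69 levels quantified by fluorescence ELISA; DMSO served as negative control for bidirectional fitting.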

Read-out in assay [5]: Monocyte Chemoattractant Protein-1 (MCP1), CCL2 (gene 6347)
Description: BSK_SAg_MCP1: BioMAP Diversity Plus: SAg Assay for Monocyte Chemoattractant Protein-1 (MCP1) Biomarker Activity (AID 2283090). Put shortly: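 MCP-1 levels in the endothelial–PBMC SAg co-culture were quantified by ELISA at 24 h post-dosing; both increases and decreases versus DMSO scored. Cytotoxicity monitored by SRB total protein in parallel cultures.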

Read-out in assay [6]: Tissue Factor, F3 (gene 2152)
Description: BSK_LPS_TissueFactor: BioMAP Diversity Plus: LPS Assay for Tissue Factor Biomarker Activity (AID 2283084). Put shortly:
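HUVEC/PBMC co-culture, LPS-activated; CD142 ELISA read 24 h post-dose; bidirectional curve fit vs DMSO negative control.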

Read-out in assay [7]: Vascular cell adhesion molecule 1 (VCAM1), VCAM1 (gene 7412)
Description: BSK_LPS_VCAM1: BioMAP Diversity Plus: LPS Assay for Vascular cell adhesion molecule 1 (VCAM1) Biomarker Activity (AID 2283086). Put shortly:
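Primary human vascular co-culture (umbilical vein endothelium plus PBMC) stimulated with LPS received chemical; 24 h later VCAM-1 was read by ELISA. Overt cytotoxicity was assessed by sulforhodamine B staining of parallel cultures at the same time point.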

Values joined by “and” are separate entries in the source; they are usually repeats but may differ in a detail not shown here. Identical values can stand only once. Some structures have more than one record in an assay (separate samples or runs), and their calls can disagree. Active and inactive are the calls of the source. The calls were made as follows: active = hit-call score of the fitted dose curve at least 0.9, where 1 is the maximum; inactive = score below 0.9.

The results in this text go back to PubChem BioAssay (EPA / NIEHS).

Tumor necrosis factor (Homo sapiens), sequence (P01375 whole entry, looked up): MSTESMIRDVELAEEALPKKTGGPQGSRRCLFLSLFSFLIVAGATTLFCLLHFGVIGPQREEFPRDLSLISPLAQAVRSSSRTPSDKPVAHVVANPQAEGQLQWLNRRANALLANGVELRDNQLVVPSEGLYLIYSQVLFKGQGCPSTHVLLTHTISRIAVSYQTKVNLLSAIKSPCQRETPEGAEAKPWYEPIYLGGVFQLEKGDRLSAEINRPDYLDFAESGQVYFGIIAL

Consider `O=S(=O)(OCC(F)(F)F)C(F)(F)C(F)(F)C(F)(F)C(F)(F)F`, for which the AC50 is 20.6 µM (active) in assay [1]; 43.7 µM (active) and 16.3 µM (active) in [4]. Besides, the outcome in assay [1] is “inactive”; in assay [2], “inactive”; in assay [3] it was “inactive”; with CD38, CD38 (gene 952) it was “inactive”; in the assay with CD40, CD40 (gene 958), “inactive”; with CD69, CD69 (gene 969) it was “inactive”. The outcome in assay [5] was inactive.

Consider `O=C1C=CC(=O)N1c1ccc(Cc2ccc(N3C(=O)C=CC3=O)cc2)cc1`, for which the AC50 was 14.9 µM (active) in assay [1]; 5.34 µM (active) in assay [2]; 10 µM (active) in assay [3]; 5.57 µM (active) in assay [6]; 8.82 µM (active) in assay [4]; 11.1 µM (active) in assay [7]. In addition, the concentration at half-maximal activity (AC50) with CD38, CD38 (gene 952) is 5.71 µM (active); with CD40, CD40 (gene 958), 12.1 µM (active); with CD69, CD69 (gene 969) it was 6.1 µM (active); in assay [5], 6.98 µM (active).

In the case of `O=C(F)C1(F)C(F)(F)C(F)(F)C(F)(F)C(F)(F)C1(F)F`, the outcome in assay [1] was “inactive”; in assay [2] it was “inactive”; in [3], “inactive”; in assay [4], “inactive”; in assay [7], “inactive”; with CD38, CD38 (gene 952), “inactive”. In addition, the outcome is “inactive” with CD40, CD40 (gene 958); “inactive” in the assay with CD69, CD69 (gene 969); “inactive” in assay [5].

As for `CO[Si](C)(CCC(F)(F)C(F)(F)C(F)(F)C(F)(F)C(F)(F)C(F)(F)F)OC`, the outcome was “inactive” in assay [1]; “inactive” in assay [2]; “inactive” in [3]; “inactive” in [4]; “inactive” in assay [7]; “inactive” with CD38, CD38 (gene 952). Besides, the outcome is “inactive” in the assay with CD40, CD40 (gene 958); “inactive” with CD69, CD69 (gene 969); “inactive” in assay [5].

For the molecule `O=C(O)CCC(F)(F)C(F)(F)C(F)(F)F`, the outcome in assay [1] is “inactive”; in assay [2], “inactive”; in [3], “inactive”; in assay [4] it was “inactive”; in assay [7] it was “inactive”; in the assay with CD38, CD38 (gene 952), “inactive”. Besides, the outcome in the assay with CD40, CD40 (gene 958) is “inactive”; with CD69, CD69 (gene 969), “inactive”; in [5], “inactive”.

In the case of `Brc1nc2ccccc2s1`, the outcome was “inactive” in assay [1]; “inactive” in assay [2]; “inactive” in [3]; “inactive” in [4]; “inactive” with CD38, CD38 (gene 952); “inactive” with CD40, CD40 (gene 958). In addition, the outcome with CD69, CD69 (gene 969) is “inactive”; in assay [5], “inactive”.

For the molecule `CCN(CC)c1ccc(C=O)c(O)c1`, the outcome was “inactive” in assay [1]; “inactive” in assay [2]; “inactive” in [3]; “inactive” in [4]; “inactive” with CD38, CD38 (gene 952); “inactive” in the assay with CD40, CD40 (gene 958). Also, the outcome is “inactive” with CD69, CD69 (gene 969) and “inactive” in assay [5].

As for `Cc1cc(C)c(O)c(C(C)(C)C)c1`, the AC50 is 36.7 µM (active) in assay [1]; 34.4 µM (active) in assay [3]; 31.3 µM (active) in assay [7]; 32.5 µM (active) with CD38, CD38 (gene 952); 30.5 µM (active) with CD40, CD40 (gene 958); 31.5 µM (active) in the assay with CD69, CD69 (gene 969). Moreover, the AC50 in assay [5] is 30.8 µM (active). Besides, the result in assay [2] and in assay [4] was inactive.

As to `O=C(O)C(F)(F)OC(F)(F)C(F)(F)OC(F)(F)C(F)(F)OC(F)(F)F`, the outcome in assay [1] was “inactive”; in [2], “inactive”; in assay [3], “inactive”; in assay [4], “inactive”; in assay [7] it was “inactive”; in the assay with CD38, CD38 (gene 952), “inactive”. Further, the outcome with CD40, CD40 (gene 958) was “inactive”; with CD69, CD69 (gene 969), “inactive”; in [5], “inactive”.

For `NC(=O)C(F)(F)C(F)(F)C(F)(F)C(F)(F)C(F)(F)C(F)(F)C(F)(F)F`, the outcome in assay [1] is “inactive”; in assay [2] it was “inactive”; in [3] it was “inactive”; in [4], “inactive”; with CD38, CD38 (gene 952), “inactive”; with CD40, CD40 (gene 958) it was “inactive”. The outcome with CD69, CD69 (gene 969) was “inactive”; in assay [5] it was “inactive”.

With `O=C(O)C(F)(F)C(F)(F)C(F)(F)OC(F)(C(F)(F)F)C(F)(F)F`, the outcome in assay [1] was “inactive”; in [2], “inactive”; in assay [3], “inactive”; in assay [4], “inactive”; with CD38, CD38 (gene 952), “inactive”; with CD40, CD40 (gene 958) it was “inactive”. Moreover, the outcome in the assay with CD69, CD69 (gene 969) is “inactive”; in [5], “inactive”.

Regarding `O=C(c1ccccc1)c1ccc(O)cc1O`, the outcome in assay [1] is “inactive”; in assay [3] it was “inactive”; in assay [4], “inactive”; in the assay with CD40, CD40 (gene 958), “inactive”; in the assay with CD69, CD69 (gene 969), “inactive”; in [5] it was “inactive”. The AC50 is 0.726 µM (active) in assay [2] and 20 µM (active) in the assay with CD38, CD38 (gene 952).

For the molecule `O=C(O)C(F)(F)C(F)(F)C(F)(F)C(=O)O`, the outcome in [1] was “inactive”; in assay [2], “inactive”; in assay [3], “inactive”; in [4] it was “inactive”; in assay [7], “inactive”; with CD38, CD38 (gene 952), “inactive”. The outcome was “inactive” with CD40, CD40 (gene 958); “inactive” with CD69, CD69 (gene 969); “inactive” in assay [5].

`O=C(Cl)C(F)(F)C(F)(F)C(F)(F)C(F)(F)C(F)(F)C(F)(F)F`: the outcome in assay [1] is “inactive”; in assay [2] it was “inactive”; in assay [3], “inactive”; in assay [4] it was “inactive”; in the assay with CD38, CD38 (gene 952), “inactive”; with CD40, CD40 (gene 958), “inactive”. For the same molecule, the outcome is “inactive” in the assay with CD69, CD69 (gene 969) and “inactive” in [5].

`Cc1ccc(O)c(-n2nc3ccccc3n2)c1`: the outcome is “inactive” in assay [1]; “inactive” in assay [2]; “inactive” in assay [3]; “inactive” with CD38, CD38 (gene 952); “inactive” with CD40, CD40 (gene 958); “inactive” with CD69, CD69 (gene 969). In [5], the result was inactive. For the same molecule, the AC50 in [4] is 1.8 µM (active).

Take `Cc1ccc(S(=O)(=O)C(I)I)cc1`: the AC50 in [1] is 3.77 µM (active); in [3], 2.3 µM (active); with CD38, CD38 (gene 952), 2.99 µM (active); with CD40, CD40 (gene 958), 2.98 µM (active); in the assay with CD69, CD69 (gene 969), 3.25 µM (active); in assay [5], 3.7 µM (active). Moreover, the outcome in [2] and in assay [4] was inactive.

As for `O=C=Nc1cccc2c(N=C=O)cccc12`, the outcome was “inactive” in [1]; “inactive” in assay [2]; “inactive” in assay [3]; “inactive” in [4]; “inactive” with CD38, CD38 (gene 952); “inactive” in the assay with CD40, CD40 (gene 958). The outcome with CD69, CD69 (gene 969) is “inactive”; in [5] it was “inactive”.
